# GPR32 ag – agonists of human resolvin D1 receptor DRV1 (GPR32); O75388; CHO-K1 GPR32 beta-arrestin PathHunter luminescence, 90 min; zero percent set by DMSO-only wells; activation, % at 76.9 µM; 2.5% of 48,000 active;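 active means activation of at least 60% and not above a set upper limit, about 1 call in 100 departs from these limits; inconclusive means activation of 40% to 60%, or above that upper limit; inactive means activation under 40%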; further: 0% is about no effect
# Target sequence (O75388 whole entry, looked up): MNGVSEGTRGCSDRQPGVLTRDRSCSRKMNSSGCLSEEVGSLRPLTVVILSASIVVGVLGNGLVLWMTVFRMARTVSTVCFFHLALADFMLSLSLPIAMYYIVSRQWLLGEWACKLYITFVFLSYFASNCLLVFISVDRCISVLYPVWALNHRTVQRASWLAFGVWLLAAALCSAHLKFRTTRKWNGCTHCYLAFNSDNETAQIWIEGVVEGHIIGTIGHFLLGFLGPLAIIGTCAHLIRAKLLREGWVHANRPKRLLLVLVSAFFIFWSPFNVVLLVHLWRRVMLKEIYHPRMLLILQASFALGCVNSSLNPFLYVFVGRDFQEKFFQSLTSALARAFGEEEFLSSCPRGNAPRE
#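 PathHunter enzyme-fragment complementation, CHO-K1 GPR32 stable line; 2,500 cells/well, overnight attach; cpd 90 min 37 °C 5% CO2; detection reagent 1 h RT; chemiluminescence. DMSO = EC0.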
# HTT promoter inh – HTT promoter inhibition; HEK293 HTT promoter firefly luciferase reporter, 24 h; Potency, µM (titrated, usually from 57.5 µM), for the others: at the highest dose activity change, negative = inhibition, actives largely listed as inhibitors; 0.93% of 48,000 active; further: potency means the concentration at half of the fitted maximal effect; nearly all actives have a fitted effect of over 50% in size
#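 Quantitative HTS used concentration series of up to 57.5 uM final on HEK293 luciferase reporter cells, 24 h at 37 degrees C. Readout was Dual-Glo firefly luminescence.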
# NTMT1 inh – NTMT1 methyltransferase inhibition. Q9BV86. NTMT1 MTase-Glo SAH luminescence, purified enzyme. Potency, µM (titrated, usually from 114 µM), without a hit: at the highest dose activity change, negative = inhibition, usual class: inhibitors. 2.5% of 59,000 active. AID 1645870;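 further: potency means the concentration at half of the fitted maximal effect; plate controls were DMSO vehicle for no effect and no enzyme for full effect; nearly all actives have a fitted effect of over 65% in size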
# HTT-AS promoter – activators of huntingtin-antisense promoter activity; HEK293 HTT-AS promoter firefly luciferase reporter, 24 h; response scale: percent change from vehicle, -100% = no light; 0.24% of 48,000 active; Potency, µM (doses to about 57.5 µM), for the others: at the top dose activity change, positive = activation, most hits filed as activators; further: potency means the concentration at half of the fitted maximal effect; nearly all actives have a fitted effect of over 55% in size
#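 HEK293 cells carrying firefly luciferase reporters were seeded at 2,500 per well in Opti-MEM and cultured for 24 h. They were then treated with compounds at up to 57.5 uM final for 24 h at 37 degrees C before Dual-Glo luminescence readout.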
# Starred values were filed as active, the others as inactive; ? = inconclusive; nt = no result shown; ! = a repeat was not active; [ ] = dose if it differs, or a comment. An excerpt weighted towards active compounds, which were near 4.6% of everything screened. Unless noted, the call rests on the fitted dose curve; in most records, active means well fitted curve in the direction sought with a large enough effect; inconclusive means small, poorly fitted or top-dose-only effect, or another doubt; inactive means no such curve, though single readings can be large; an effect the other way counts as inactive or inconclusive.
SMILES,GPR32 ag,HTT promoter inh,NTMT1 inh,HTT-AS promoter
CCOC(=O)c1cc(-c2ccccc2)n(CCC(=O)Nc2ccc(Cl)c(C(F)(F)F)c2)c1C,10,22µM*,1%,-51%
COC(=O)CC(C)(O)CC(=O)OCc1ccc(O[C@@H]2O[C@H](CO)[C@@H](O)[C@H](O)[C@H]2O)cc1 (stereo not given in full),nt,nt,19%[29.8 µM],nt
CCCCc1nn2c(=O)cc(COC(=O)c3cccc(NC(=O)CCc4ccccc4)c3)nc2s1,-7,72%,3%,0.25µM*
Cc1ccc(-n2cc(-c3ccccc3)nc2S(=O)(=O)CC(=O)Nc2ccc(F)cc2)cc1,-21,49%,-1%,3.2µM*
C[C@@H]1N[C@H]2N(C1=O)c1ccccc1[C@@]2(O)C[C@@H]1C(=O)N[C@@H](C)c2nc3ccccc3c(=O)n21,nt,nt,1%[29.8 µM],nt
CCn1c(=O)cc(OCC(=O)N2CCN(c3ccc(C)cc3)C(C)C2)c2ccccc21 (stereo not given),74*,?,-19%,-45%
CCN(CC)CCNC(=O)c1ccc2c(c1)NC(=O)C(CS(=O)(=O)Cc1ccc(F)cc1Cl)N2 (stereo not given),9,-1%,-10%,-7%
O=C(NCc1nc2ccccc2c(=O)n1-c1ccc(F)cc1)Nc1ccc(Cl)c(C(F)(F)F)c1,nt,nt,4%[57.5 µM],nt
Cc1cc(C)n2ncc(C(=O)Nc3ccccc3C)c2n1,nt,nt,6%,nt
CCc1ccc(-c2nc(CSCC(=O)NCc3ccc(C)cc3)c(C)o2)cc1,-26,?,0%,-58%
C=CC(=O)Nc1cc2c(Nc3ccc(F)c(Cl)c3)ncnc2cc1OCCCN1CCOCC1,1,-11%,11µM*!,-41%
COc1cc(Cl)c(NS(=O)(=O)c2ccc(-c3coc(C)n3)cc2)c(OC)c1,83*,?,1%,-53%
CCOc1ccc(CCNC(=O)CN(C)C)cc1OCC,nt,nt,4%,nt
O=C(NC1CCN(CCCCC2(C(=O)NCC(F)(F)F)c3ccccc3-c3ccccc32)CC1)c1ccccc1-c1ccc(C(F)(F)F)cc1,nt,nt,4%[57.5 µM],nt
CCCOC(=O)c1cccc(Nc2nc(C(=O)OCC)nc3ccccc23)c1,93*,?,-9%,-51%
O=C(Nc1ccc(N2CCN(c3ccc(F)cc3)CC2)c(C(=O)O)c1)c1cccs1,2,-5%,89µM*,18%
Cc1ccc(C(=O)Nc2cccc3cccnc23)cc1Cl,-6,58%,?,8.9µM*
CN([C@H]1c2cc(OCCCC(F)(F)F)ccc2OC(C)(C)[C@@H]1O)S(C)(=O)=O,nt,nt,4%[57.5 µM],nt
Cc1ccc(-c2nc3sc(CCNC(=O)c4ccco4)c(C)n3n2)cc1,65*,-21%,2%,-11%
CC(Oc1ccc(F)cc1)C(=O)N1CCC(c2nc3ccccc3s2)CC1 (stereo not given),67*,?,17%,-36%
CCS(=O)(=O)c1cccc(-c2cc(C(=O)NC3CCN(C)CC3)c(C)c3[nH]c4ncc(C)cc4c23)c1,nt,?,28µM*!,-37%
Cc1cc(CN2CCN(c3ccccc3F)CC2)cs1,102*,-12%,18%,0%
CC(O)c1cc(C(=O)N[C@@H](C)Cn2ccc(-c3ccc(C#N)c(Cl)c3)n2)n[nH]1 (stereo not given in full),nt,nt,6%,nt
CCOC(=O)c1cccc(NC(=O)CC(c2cc(OC)c(OC)c(OC)c2)N2Cc3ccccc3C2=O)c1 (stereo not given),-8,-28%,89µM*,?
CC[C@@H](Oc1cccc(CN(CCCOc2ccc(OC)cc2)c2nc3ccccc3o2)c1)C(=O)O,nt,nt,5%,nt
SMILES,GPR32 ag,HTT promoter inh,NTMT1 inh,HTT-AS promoter
CCn1c(-c2ccc(S(=O)(=O)N3CCOCC3)cc2)csc1=Nc1ccc(C)c(Cl)c1,-6,-12%,2%,-9%
COc1ccc(-c2nc3ccccc3s2)cc1NC(=O)c1ccccc1F,-3,-1%,?,-9%
COc1ccc(CCNc2ncnc3onc(C)c23)c(OC)c1,75*,1.3µM*,-3%,-84%
CCC(C(=O)Nc1c(C)cc(C)cc1C)n1c(=O)c(-c2ccccc2NC(C)=O)nc2ccccc21 (stereo not given),0,-9%,89µM*,-7%
COc1cc(N2CCOCC2)ccc1Nc1ncc(F)c(Nc2ccccc2NS(C)(=O)=O)n1,nt,nt,9%[57.5 µM],nt
COc1ccc(C(=O)NCC(c2cccnc2)N2CCN(c3ccccc3OC)CC2)cc1 (stereo not given),13,?,0%,-53%
O=C(Cn1c(=O)oc2cc(S(=O)(=O)NC3CCCC3)ccc21)Nc1ccc(F)c(F)c1,91*,?,5%,-26%
COc1cccc(C(=O)NCCc2csc(-c3cccc(F)c3)n2)c1OC,?,-19%,-1%,-11%
